Assay results from publication PMC13083723 (Patterns, 2026).
About 190 (3.5%) of roughly 5,400 compounds showed an effect of 50% or more. The sample as a whole holds a higher share of strong results than the screen did. Positions of bridges follow the written chain, without caps; N, C: chain ends. Non-standard residues stand in square brackets, D forms with d. Residues, ends and D or L forms follow the SMILES beside them. *: point of attachment. Heptanoyl(5-Me) = CCC(C)CCCC(=O)*; Dab = NCC[C@H](N)C(=O)O

Test system: Vero-E6
Assay: primary screen, phospholipidosis by LipidTOX staining; higher = more effect of the substance
Details: 10 µM
Procedure, shortened: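 Drug-induced phospholipidosis detected with HCS LipidTOX Red reagent in Vero-E6 cells. Compounds tested at 10 μM, with amiodarone (10 μM) as positive control and DMSO (0.1 v/v %) as vehicle.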

Row | Structure (SMILES) | result_ITMP
1 | NC(CSC(c1ccccc1)(c1ccccc1)c1ccccc1)C(=O)O (stereo in doubt) | -1.96%
2 | CC(=O)OCC1=C(C(=O)[O-])N2C(=O)[C@@H](NC(=O)CSc3ccncc3)[C@H]2SC1 | -1.36%
3 | CN(C)CCCO[C@@H]1[C@H]2OC(C)(C)O[C@H]2O[C@@H]1[C@H](O)CO | -8.5%
4 | CCC(C)CCCC(=O)N[C@@H](CCN)C(=O)N[C@H](C(=O)N[C@@H](CCN)C(=O)N[C@H]1CCNC(=O)[C@H]([C@@H](C)O)NC(=O)[C@H](CCN)NC(=O)[C@H](CCN)NC(=O)[C@H](CC(C)C)NC(=O)[C@@H](CC(C)C)NC(=O)[C@H](CCN)NC1=O)[C@@H](C)O (stereo partly drawn) [R4A_0005175_001 / SPE_A18924964] ({Heptanoyl(5-Me)}-[Dab]T[Dab][Dab][Dab][dL]L[Dab][Dab]T; lactam 4-C) | -1.3%
5 | O=C(O)c1ccc(/C=C2\SC(=S)N(c3cccc(C(F)(F)F)c3)C2=O)cc1 | 0.16%
6 | CC(C)c1cc(C(=O)N2Cc3ccc(CN4CCN(C)CC4)cc3C2)c(O)cc1O | 8.21%
7 | CC/C(=C(\c1ccc(OCCN(C)C)cc1)c1cccc(O)c1)c1ccccc1 | 77.7%
8 | COc1ccc2[nH]cc(C3=CCNCC3)c2c1 | -0.41%
9 | COc1cc(C(=O)NCc2ccc(OCCN(C)C)cc2)cc(OC)c1OC | -1.29%
10 | C[C@H]1Oc2cc(cnc2N)-c2c(nn(C)c2C#N)CN(C)C(=O)c2ccc(F)cc21 [R4A_0001637_001 / SPE_A23124853] | -7.18%
11 | CC(C)(C)[C@]1(O)C[C@@H]2OC(=O)C[C@@]23C(=O)O[C@@H]2OC(=O)[C@H](O)C213 (some centres unmarked) | -3.55%
12 | C[C@@H]1CC[C@@]2(OC1)O[C@H]1C[C@H]3[C@@H]4CC=C5C[C@@H](O[C@@H]6O[C@H](CO)[C@@H](O[C@@H]7O[C@@H](C)[C@H](O)[C@@H](O)[C@H]7O)[C@H](O)[C@H]6O[C@@H]6O[C@@H](C)[C@H](O)[C@@H](O)[C@H]6O)CC[C@]5(C)[C@H]4CC[C@]3(C)[C@H]1[C@@H]2C | 18.9%
13 | CC(N)Cc1cccc(O)c1 (centres unmarked) | -6.46%
14 | Cc1ccc(C(=O)Nc2ccc(CN3CCN(C)CC3)c(C(F)(F)F)c2)cc1C#Cc1cnc2cccnn12 | 11.4%
15 | COc1cc(OC)cc(N(CCNC(C)C)c2ccc3ncc(-c4cnn(C)c4)nc3c2)c1 | 55.2%
16 | O=C1NNc2nc(CN3Cc4ccccc4C3)nc3cccc1c23 | 0.43%
17 | Nc1ncnc2c1c(-c1cccc(OCc3ccccc3)c1)cn2[C@H]1C[C@@H](CN2CCC2)C1 | 69.4%
18 | CC1(C)S[C@@H]2[C@H](NC(=O)C(C(=O)[O-])c3ccccc3)C(=O)N2[C@H]1C(=O)[O-] (some centres unmarked) | -1.48%
19 | Cc1cc(C)cc(NC(=O)Cc2ccc(OC(C)(C)C(=O)[O-])cc2)c1 | 9.78%
20 | C[C@@H]1CC[C@H]2C(C)(C)[C@H]3C[C@@]12CC[C@@]3(C)O | 4.78%
21 | COc1cc(N2CCC(N3CCN(C)CC3)CC2)ccc1Nc1ncnc(Nc2ccccc2S(=O)(=O)C(C)C)n1 | 44.8%
22 | CC(=O)NNC(=O)N1Cc2ccccc2Oc2ccc(Cl)cc21 | -0.36%
23 | CC(C)(C)c1ccc(-c2nc3cccc(N4CCN(Cc5ccc6nccnc6c5)CC4)c3[nH]2)cc1 | 5.05%
24 | NC(=O)[C@@H]1CC[C@@H]2CN1C(=O)N2OS(=O)(=O)[O-] | -0.26%
25 | COc1ccccc1C1(O)CCN(CCCn2c3ccccc3c3ccccc32)CC1 | 52.4%

Row | Structure (SMILES) | result_ITMP
26 | C/C=C(\C(=C\C)c1ccc(O)cc1)c1ccc(O)cc1 | 0.7%
27 | CN1CCN(CC/C=C2/c3ccccc3Sc3ccc(S(=O)(=O)N(C)C)cc32)CC1 | 61.9%
28 | C=CC(=O)Nc1cc2c(Nc3ccc(F)c(Cl)c3)ncnc2cc1OCCCN1CCOCC1 | 4.03%
29 | COc1cc2c(Nc3ccc(NC(=O)c4ccccc4)cc3)ncnc2cc1OCCCN1CCOCC1 | -3.61%
30 | CCCCC[C@H](O)/C=C/[C@@H]1[C@H]2C/C(=C/CCCC(=O)[O-])O[C@H]2C[C@H]1O | 0.37%
31 | CN1C[C@@H]2CN(c3ccc(-c4ccccc4)nn3)C[C@@H]2C1 | -1.43%
32 | CN(C)CCCOc1nn(Cc2ccccc2)c2ccccc12 | 51.2%
33 | NC1C[C@H]1c1ccccc1 (some centres unmarked) | -1.26%
34 | Cc1cc(-c2ccc(/N=N/c3ccc4c(S(=O)(=O)[O-])cc(S(=O)(=O)[O-])c(N)c4c3O)c(C)c2)ccc1/N=N/c1ccc2c(S(=O)(=O)[O-])cc(S(=O)(=O)[O-])c(N)c2c1O | 10.1%
35 | CN1[C@@H](CC(=O)c2ccccc2)CCC[C@H]1C[C@H](O)c1ccccc1 | 13.8%
36 | CCN(CC)CCOc1ccc(Cc2ccccc2)cc1 | 30.2%
37 | CN(C)C/C=C/C(=O)Nc1cc2c(Nc3ccc(F)c(Cl)c3)ncnc2cc1O[C@H]1CCOC1 | 108%
38 | CCN(CC)CCO[C@H]1CC[C@@]2(C)C(=CC[C@@H]3[C@@H]2CC[C@]2(C)C(=O)CC[C@@H]32)C1 | 61%
39 | OC[C@H]1O[C@@H](O[C@@H]2[C@H](O)[C@@H](O)[C@H](O[C@H]3[C@H](O)[C@@H](O)C(O)O[C@@H]3CO)O[C@@H]2CO)[C@H](O)[C@@H](O)[C@H]1O (some centres unmarked) | 3.95%
40 | CCCCCCCCCCCCCCCC(=O)OC[C@@H](NC(=O)C(Cl)Cl)[C@H](O)c1ccc([N+](=O)[O-])cc1 | -1.35%
41 | CCOC(=O)c1cc2ccc(O)cc2oc1=O | -3.11%
42 | CO[C@@H]1[C@H](OC(=O)NC(=O)CCl)CC[C@]2(CO2)[C@H]1[C@@]1(C)O[C@@H]1CC=C(C)C | 16.1%
43 | CNCCC=C1c2ccccc2C=Cc2ccccc21 | 42.4%
44 | CCCCc1nc(Cl)c(C(=O)O)n1Cc1ccc(-c2ccccc2-c2nnn[nH]2)cc1 | -4.07%
45 | NC(N)=NCCC[C@@H](N)C(=O)N[C@@H](CCCN=C(N)N)C(=O)N1CCC[C@H]1C(=O)N1C[C@H](O)C[C@H]1C(=O)NCC(=O)N[C@@H](Cc1cccs1)C(=O)N[C@@H](CO)C(=O)N1Cc2ccccc2C[C@@H]1C(=O)N1[C@H](C(=O)N[C@@H](CCCN=C(N)N)C(=O)O)C[C@@H]2CCCC[C@@H]21 | -1.28%
46 | C[C@H](CCC(=O)NCCS(=O)(=O)O)[C@H]1CC[C@H]2[C@@H]3[C@H](O)C[C@@H]4C[C@H](O)CC[C@]4(C)[C@H]3C[C@H](O)[C@]12C | -2.23%
47 | CC[C@H](/C=C/[C@@H](C)[C@H]1CC[C@H]2[C@@H]3CC=C4C[C@@H](O)CC[C@]4(C)[C@H]3CC[C@]12C)C(C)C | -2.7%
48 | CC(=O)CC(=O)[O-] | 1.77%
49 | C[C@]12CC[C@H](O)CC1=CCC1C2CC[C@]2(C)C(=O)CC[C@@H]12 (some centres unmarked) | 13.7%
50 | C[C@@H]1CCC[C@H](C)N1NC(=O)c1ccc(Cl)c(S(N)(=O)=O)c1 | 3.56%

Row | Structure (SMILES) | result_ITMP
51 | Clc1ccc2c(c1)N=C(N1CCNCC1)c1ccccc1N2 | 77.7%
52 | C[C@H](NC(=O)CCc1nc2ccccc2c(=O)[nH]1)c1ccccc1 [R4A_0003503_001 / SPE_K24283677] | -1.61%
53 | CCN1C(=O)CN=C2NC=C(c3ccc(-c4nnc[nH]4)nc3C)N=C21 | -2.57%
54 | CC1CCC(O)C/C1=C\C=C1/CCCC2(C)C1CCC2C(C)/C=C/C(C)C(C)C (centres unmarked) | 0.34%
55 | Cc1cc(CN2CCN(c3c(Br)cnc4[nH]c(-c5ccc(N6CCN(C)CC6)cc5)nc34)CC2)no1 | -0.42%
56 | CN1C2CC[C@@H]1C[C@@H](OC(=O)[C@H](CO)c1ccccc1)C2 | -4.79%
57 | CO[C@@]12[C@@H]3NC3CN1C1=C(C(=O)C(N)=C(C)C1=O)[C@@H]2COC(N)=O (some centres unmarked) | 0.39%
58 | CCOc1cc(C(C)(C)C)ccc1C1=N[C@@](C)(c2ccc(Cl)cc2)[C@@](C)(c2ccc(Cl)cc2)N1C(=O)N1CCN(CCCS(C)(=O)=O)CC1 | 106%
59 | CC[C@@H]1C(=O)N(C)c2cnc(Nc3ccc(C(=O)N[C@H]4CC[C@H](N5CCN(CC6CC6)CC5)CC4)cc3OC)nc2N1C(C)C | 81.5%
60 | C[C@@H]1N=C(N)NC(N(C)C)=N1 | -2.11%
61 | Cc1c(Cl)cccc1S(=O)(=O)Nc1nc(NCCc2ccccc2)nc2c1CN(Cc1ccccc1)CC2 | -0.11%
62 | O=C([O-])c1ccccc1-c1c2cc(I)c(=O)c(I)c-2oc2c(I)c([O-])c(I)cc12 | 7.91%
63 | Nc1ncnc2c1ncn2C1O[C@H](COP(=O)(O)OP(=O)([O-])OP(=O)([O-])O)[C@@H](O)[C@H]1O (some centres unmarked) | 6.44%
64 | CN[C@H](CC(C)C)C(=O)NC1C(=O)N[C@@H](CC(N)=O)C(=O)N[C@H]2C(=O)NC3C(=O)N[C@H](C(=O)N[C@@H](C(=O)O)c4cc(O)cc(O)c4-c4cc3ccc4O)[C@H](O)c3ccc(c(Cl)c3)Oc3cc2cc(c3O[C@@H]2OC(CO)[C@@H](O)[C@H](O)[C@H]2O[C@H]2C[C@](C)(N)[C@H](O)[C@H](C)O2)Oc2ccc(cc2Cl)[C@H]1O (some centres unmarked) | -7.09%
65 | Clc1ccc(N2CCN(Cc3c[nH]c4ncccc34)CC2)cc1 | 1.68%
66 | OC(CN1CCNCC1)Cn1c2ccc(Br)cc2c2cc(Br)ccc21 (centres unmarked) | 123%
67 | C[C@H](NC(=O)[C@@H](Cc1c[nH]c2ccccc12)NC(=O)[C@@H](N)Cc1cnc[nH]1)C(=O)N[C@@H](Cc1c[nH]c2ccccc12)C(=O)N[C@H](Cc1ccccc1)C(=O)N[C@@H](CCCCN)C(N)=O (H-H[dW]AW[dF]K-NH2) | -2.53%
68 | COC(=O)C1=C(C)NC(C)=C(C(=O)OCCN2CCN(C(c3ccccc3)c3ccccc3)CC2)C1c1cccc([N+](=O)[O-])c1 (centres unmarked) | 11.6%
69 | CSc1ccc2c(c1)N(CCC1CCCCN1C)c1ccccc1S2 (centres unmarked) | 68.1%
70 | CNCCCC12CCC(c3ccccc31)c1ccccc12 | 107%
71 | C=CCN.ClCC1CO1 (centres unmarked) | -4.42%
72 | COc1ccccc1N1CCN(CCCCN2C(=O)c3ccccc3C2=O)CC1 | -0.85%
73 | CSc1ccc(C(=O)c2nc(O)[nH]c2C)cc1 | -1.45%
74 | Cc1c(N(C)CS(=O)(=O)[O-])c(=O)n(-c2ccccc2)n1C | -4.64%
